# Hits are enriched below; roughly 4.2% of the tested compounds scored in any of these assays.
# PrPC TRFRET = cell surface PrPC inhibition, primary TR-FRET screen; TR-FRET read-out; inhibition, % at 13.8 µM; 370,000 compounds, 0.43% hits; P04156; in the data active = inhibition above about 24%; also: 0% = median of the test wells and 100% = reference compound wells
# FBA Mtb inh = Mtb fructose-bisphosphate aldolase inhibition. purified M. tuberculosis FBA, fluorescence read-out. inhibition, % at 1 µM. 360,000 compounds, 2.3% hits; in the data active = inhibition above about 27%;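 also: 0% = vehicle and 100% = reference inhibitor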
# GDH-TPI inh = GDH-TPI coupled enzyme inhibition counter-screen | 360,000 compounds, 1.2% hits | GDH-TPI coupled enzyme counterscreen, NADH absorbance | inhibition, % at 4.8 µM; in the data active = inhibition above about 30%;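 also: 0% = DMSO wells and 100% = wells lacking the enzyme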
# BJeLR lethal = kills HRASV12-expressing BJeLR cells. BJeLR (HRASV12) viability, CellTiter-Glo ATP luminescence, 48 h. inhibition, % (concentration not given with the values). 300,000 compounds, 0.17% hits; in the data active = inhibition above about 50%
# RecA intein inh = inhibitors of M. tuberculosis RecA intein splicing; P9WHJ3; cell-free RecA intein splicing, fluorescence; inhibition, % (no concentration beside the values); 290,000 compounds, 0.75% hits; in the data active = inhibition above about 30%;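 also: 0% = vehicle wells and 100% = reference inhibitor control wells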
# * hit, by the source's call; i = inactive; . = not tested or not shown; + = active, no number.
SMILES,PrPC TRFRET,FBA Mtb inh,GDH-TPI inh,BJeLR lethal,RecA intein inh
C=CCN1C(=O)[C@H](CC(=O)NCC23CC4CC(CC(C4)C2)C3)[C@@]2(C(=O)OC)CCCCC=C12,0,.,.,.,.
Oc1ccc(/C=N/NC(=S)Nc2cccnc2)cc1,3,5,36*,7,-3
O=C(O)c1ccc(/C=C/c2nc3ccccc3c(=O)n2-c2ccc(Br)cc2)cc1,3,-4,39*,-4,3
O=C(O)COc1ccc(/C=N/NC(=O)c2cccc3ccccc23)cc1,-7,-2,16,-11,0
COc1cccc(-c2cc(C(F)(F)F)n3nc(N)nc3n2)c1,-8,5,36*,1,0
COCCCNC(=O)C[C@H]1C[C@@]2(C(=O)OC)C(=C[C@H](C(C)C)O[C@@H]2C2CC2)N(Cc2ccc(Cl)cc2Cl)C1=O,-5,.,.,.,.
O=C(NCCO)c1cc2c([nH]c3ccccc32)c(-c2ccccc2)n1,4,24,18,0,-1
COP(=O)(OC)c1nc(-c2ccc(C)cc2)oc1N1CCCCC1,-3,+,16,-5,-4
Cc1cc(C)c(S(=O)(=O)ON2C(=O)c3ccccc3C2=O)cc1C,7,37*,8,-5,60*
COC(=O)[C@]12C[C@H](CC(=O)NCc3cccs3)C(=O)N(Cc3ccc4c(c3)OCO4)C1=C[C@H](C(C)C)O[C@@H]2C1CC1,4,.,.,.,.
O=C1NC(=O)C(=CC=Cc2ccccc2)S1,-5,-2,38*,.,.
COCc1c(C(=O)N/N=C/c2c[nH]c3ccccc23)nnn1-c1nonc1N,-3,2,44*,0,-1
Cc1ccc(C(=O)NCC(=O)OCc2csc(-c3ccccc3)n2)cc1,-3,2,0,8,3
N/C(=N\N=C\c1ccc2c(c1)OCO2)c1nonc1N,-4,2,32*,9,-1
C/C(=N\NC(=O)c1cc2ccccc2cc1O)c1cc2ccccc2o1,1,-3,60*,7,-3
CC(/C=N/Nc1nnc(C)c(=O)[nH]1)=C\c1ccccc1,-3,-3,32*,-8,-1
COC(=O)[C@]12C[C@H](CC(=O)NCc3ccccc3)C(=O)N(Cc3ccc(Cl)cc3Cl)C1=C[C@H](C1CCCC1)O[C@@H]2C,0,.,.,.,.
Cc1c(N=C2NN=C(c3c[nH]c4ccccc34)CS2)c(=O)n(-c2ccccc2)n1C,-5,0,50*,5,-1
O=C(N/N=C/C=C\c1ccccc1)c1cnccn1,-3,-2,25,.,0
Oc1ccc(Cc2ncc(C(F)(F)F)cc2Cl)cc1,-3,3,13,1,-1
O=C(Cc1ccc([N+](=O)[O-])cc1)c1c(O)cc(O)cc1O,2,-1,35*,1,2
CCCCn1nnnc1C1c2ccccc2OCC(=O)N1Cc1ccc2c(c1)OCO2 (centres undefined),2,.,.,.,.
CC(N=Cc1c(O)n(C2CC2)c(=S)[nH]c1=O)c1ccccc1 (centres undefined),0,-3,35*,9,1
CCCCOCCCn1c(N)c(C(=O)OC(C)COC)c2nc3ccccc3nc21 (centres undefined),-12,121*,21,12,-77
NC1=NS(=O)(=O)Nc2ccccc21,6,.,.,.,.
SMILES,PrPC TRFRET,FBA Mtb inh,GDH-TPI inh,BJeLR lethal,RecA intein inh
Cc1ccc(-n2c(SCc3cccc(F)c3)nnc2-c2cccc(C)c2)cc1,11,.,.,.,.
COc1ccccc1C(=O)n1ccc2ccc(-c3ccc4ccn(Cc5ccc(C#N)cc5)c4c3)cc21,-5,.,.,.,.
CCN(CC)C(=O)CC[C@H]1CC[C@]2(CCCN(Cc3ccccc3)C2)O1,-3,.,.,.,.
O=c1[nH]c(N/N=C/c2cc3c(cc2[N+](=O)[O-])OCO3)nc2ccccc12,8,4,-3,19,-1
Oc1[nH]c2ccccc2c1C=Nc1ccccc1,-1,-6,34*,19,-1
COC(=O)C1CN(Cc2ccccc2)CCS(=O)(=O)N1Cc1ccc(C)cc1 (centres undefined),0,.,.,.,.
CCOC(=O)c1cc2c(nc1N)CC(C)(CC)OC2 (centres undefined),5,112*,14,3,2
COc1ccc2[nH]c3c(=O)n(/N=C/[C@H]4C(C)C=C(C)CC4C)c(=O)[nH]c3c2c1 (some centres undefined),-5,156*,11,-3,0
Cc1ccc2c(c1)-c1c(cnn1CC(=O)NCCc1cccc(F)c1)CO2,-7,.,.,.,.
Cc1cc2cc3c(=O)[nH]c(=O)cc-3n(CC(O)C(O)C(O)CO)c2cc1C (centres undefined),-42,-5,13,.,.
Cc1cc(=O)oc2cc(OCC(=O)N3CCN(C(C)c4ccccc4)CC3)c(Cl)cc12 (centres undefined),10,+,3,.,.
CCCSc1nnc(Sc2nnnn2-c2ccccc2)s1,-1,0,13,32,47*
NS(=O)(=O)c1ccc(NNC(=O)c2ccc(Br)o2)c([N+](=O)[O-])c1,-69,-5,45*,.,.
CCCC/C=C1/C(c2ccccc2)N(Cc2ccc(OC)cc2OC)C2=NC(c3ccccc3)CC(=O)N21 (centres undefined),3,.,.,.,.
COc1ccc(C=C2OC(=O)C(C(C)=O)=C2O)cc1,0,14,59*,.,.
O=C(/C=C/c1ccccc1Cl)Nc1ccc2c(c1)C(=O)NC2=O,-9,12,37*,-3,-1
O=C(CCl)Nc1cccc(-c2cnc3ccccc3n2)c1,-15,4,11,13,46*
CN(C)c1ccc(C=NC(CO)C(O)c2ccc([N+](=O)[O-])cc2)cc1 (centres undefined),-8,-7,38*,-4,-3
O=C(c1cccc(-c2cncc3nccn23)c1)N1CCOCC1,4,+,8,.,.
O=C(Nc1ncc2c(n1)-c1ccccc1OC2)c1ccc(F)cc1,-1,+,14,1,-2
Cc1c(/C=N/NC(=O)COc2ccccc2[N+](=O)[O-])c2ccccc2n1C,0,-4,34*,1,-1
COc1ccc(C2CC(c3cccs3)=NN2c2ccc(C=O)cc2)cc1 (centres undefined),3,.,.,-7,i
CNC(=O)COC(=O)/C=C/c1ccc(F)cc1,0,5,-22,-18,.
CC[C@H](CCCCCC#N)CCC(=O)N(c1ccccc1)c1ccccc1,12,.,.,.,.
COc1ccc(Nc2cc(C)nc3ccc(OC)cc23)cc1,-18,2,34*,-12,4
COc1nc(N/N=C/c2cc3c(cc2Br)OCO3)nc(N2CCOCC2)n1,-7,1,33*,-2,0
Cc1ccc(C(=O)n2cnc3ccccc32)cc1C,1,2,9,-4,36*
O=C(/C=C/c1ccccc1)Nc1ccc2c(c1)C(=O)NC2=O,-6,12,26,9,-2
